Pol kappa inh-1 = inhibitors of human DNA polymerase kappa. Q9UBT6. purified Pol kappa, fluorescent DNA synthesis assay, 10 min. Potency, µM (series often up to 107 µM), without a hit: top-dose activity, negative = inhibition, usual class: inhibitors. AID 588579. 400,000 tested, 0.53% active; note: % is set by controls: 0 for no effect and ±100 for the full control effect
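Readout: fluorescence, taken kinetically at 0 and 10 min. Conditions: 10 nM Pol kappa, 15 min RT compound preincubation, 50 nM substrate final. Controls: enzyme-free buffer wells.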
FEN1 inh-1 = human FEN1 inhibition; P39748; Recombinant FEN1 flap cleavage, fluorescence, 15 min; Potency, µM (titrated, usually from 114 µM), inactives show at the highest dose activity change, negative = inhibition, most hits filed as inhibitors; 390,000 tested, 0.35% active; AID 588795; note: % is set by controls: 0 for no effect and ±100 for the full control effect; nearly all actives have a fitted effect of over 65% in size
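With each library titrated from low to high concentration, compounds met 10 nM FEN1 for 15 min at room temperature before 50 nM substrate was added; readings at 0 and 15 min fed four-parameter Hill curve fits.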
TDP1 block = inhibitors of human tyrosyl-DNA phosphodiesterase TDP1 | Q9NUW8 | recombinant TDP1, AlphaScreen DNA substrate cleavage | Potency, µM (highest dose often 130 µM), for the others: at the highest dose activity change, negative = inhibition, most hits filed as inhibitors | 350,000 tested, 0.28% active | AID 485290; note: % is set by controls: 0 for no effect and ±100 for the full control effect; nearly all actives have a fitted effect of over 40% in size
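Recombinant E. coli-expressed Tdp1 (1 nM) preincubated with compound 15 min at RT, then 5'-biotin/3'-phosphotyrosine-FITC DNA substrate (15 nM) added for 5 min. AlphaScreen beads (10 ug/ml) added, 10 min RT; tyrosine-FITC cleavage read as signal loss.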
Pol eta inh-1 = DNA polymerase eta (human) inhibition; Q9Y253; recombinant Pol eta, fluorescent DNA replication assay; Potency, µM (top dose mostly 114 µM), inactives show at the top dose activity change, negative = inhibition, hits mostly inhibitors; 390,000 tested, 1.2% active; AID 588591; note: % is set by controls: 0 for no effect and ±100 for the full control effect
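Pol eta (10 nM) was preincubated with compounds for 15 min at room temperature, after which fluorescent replication substrate (50 nM final) was added to start the reaction. Fluorescence was read kinetically at 0 and 10 min.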
POLI inh = inhibitors of human DNA polymerase iota | Q9UNA4 | Pol iota fluorescent replication assay, 10 min | Potency, µM (highest dose often 115 µM), for inactives: at the highest dose activity, negative = inhibition, actives largely listed as inhibitors | 390,000 tested, 1% active | AID 588590
Target sequence (Q9UNA4 whole entry, looked up): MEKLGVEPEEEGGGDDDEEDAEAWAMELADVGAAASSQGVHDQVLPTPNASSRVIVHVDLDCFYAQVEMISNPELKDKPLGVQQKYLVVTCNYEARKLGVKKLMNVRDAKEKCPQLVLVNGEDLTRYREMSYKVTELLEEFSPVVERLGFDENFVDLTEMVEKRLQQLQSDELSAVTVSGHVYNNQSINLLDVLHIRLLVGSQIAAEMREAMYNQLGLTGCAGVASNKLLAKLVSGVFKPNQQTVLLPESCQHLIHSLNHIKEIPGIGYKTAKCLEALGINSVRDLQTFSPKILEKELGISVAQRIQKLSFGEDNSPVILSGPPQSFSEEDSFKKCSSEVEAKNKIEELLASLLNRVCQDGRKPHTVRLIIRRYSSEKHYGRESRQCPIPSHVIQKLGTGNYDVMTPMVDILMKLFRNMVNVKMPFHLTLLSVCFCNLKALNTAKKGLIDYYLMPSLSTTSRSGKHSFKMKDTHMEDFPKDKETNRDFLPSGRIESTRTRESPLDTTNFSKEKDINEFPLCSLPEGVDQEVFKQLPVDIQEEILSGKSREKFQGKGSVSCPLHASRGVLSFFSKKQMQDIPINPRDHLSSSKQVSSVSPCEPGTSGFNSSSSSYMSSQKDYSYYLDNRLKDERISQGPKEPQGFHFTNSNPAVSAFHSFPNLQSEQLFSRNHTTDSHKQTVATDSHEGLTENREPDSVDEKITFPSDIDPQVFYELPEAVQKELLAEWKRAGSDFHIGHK
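Pol iota at 10 nM preincubated 15 min with compounds at room temperature; reaction started with fluorescent substrate, 50 nM final. Fluorescence read kinetically at 0 and 10 min; buffer-only wells as negative control.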
Pol beta inh = inhibitors of human DNA polymerase beta; P06746; Pol beta primer extension/strand displacement, fluorescence kinetic; Potency, µM (series often up to 114 µM), inactives show at the top dose activity change, negative = inhibition, usual class: inhibitors; 340,000 tested, 1.3% active; AID 485314; note: % is set by controls: 0 for no effect and ±100 for the full control effect
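Pol beta (10 nM) and compounds were preincubated 15 min at room temperature, then 50 nM substrate (final) started primer extension/strand displacement. Reads were taken at 0 and 10 min; concentration-response data were fitted to a four-parameter Hill equation.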
TbPGK inh = TbPGK inhibition, hit validation | shares compounds with Pol kappa inh-1 | TbPGK coupled GAPDH assay, Kinase-Glo luminescence | Potency, µM (series often up to 57.5 µM), inactives show at the highest dose activity change, negative = inhibition, hits mostly inhibitors | 500 tested, 79% active | AID 686980; note: % is set by controls: 0 for no effect and ±100 for the full control effect; nearly all actives have a fitted effect of over 65% in size
Pol iota confirm = Human Pol iota inhibitor confirmatory assay; Pol iota primer extension, TAMRA/BHQ fluorescence; Potency, µM, most hits filed as inhibitors; 1,500 tested, 77% active; shares compounds with Pol kappa inh-1
Pol kappa inh-2 = Pol kappa (human) inhibition, cherry-pick confirmation; purified Pol-kappa, fluorescent strand-displacement substrate; 920 tested, 76% active; Potency, µM, most hits filed as inhibitors; AID 720501; shares compounds with Pol eta inh-1
Pol eta inh-2 = Pol eta (human) inhibition, cherry-pick confirmation; shares compounds with Pol eta inh-1; Pol eta primer extension, TAMRA/BHQ fluorescence, 10 min; Potency, µM, usual class: inhibitors; 2,600 tested, 64% active
FEN1 inh-2 = FEN1 inhibition, cherry-pick retest; AID 720498; 880 tested, 79% active; shares compounds with FEN1 inh-1; Potency, µM, most hits filed as inhibitors; FEN1 flap cleavage, TAMRA/BHQ2 fluorogenic DNA substrate; note: nearly all actives have a fitted effect of over 60% in size
* marks the source's active call; other numbers are inactive results; u = inconclusive; x = no result given; [ ] = dose if it differs, or a comment. Only some compounds are listed: those with a hit (about 2.4% of all), similar ones and a draw of the others. Calls come from the whole dose curve; as a rule, active = well fitted curve in the direction sought with a large enough effect; inconclusive = small, poorly fitted or top-dose-only effect, or another doubt; inactive = no such curve, though single readings can be large; an effect the other way counts as inactive or inconclusive. Potency is the fitted concentration of half-maximal effect.

SMILES	Pol kappa inh-1	FEN1 inh-1	TDP1 block	Pol eta inh-1	POLI inh	Pol beta inh	Pol eta inh-2	others
CCn1cc(C(=O)O)c(=O)c2cc(F)c(N3CCN(S(=O)(=O)c4ccc5c(c4)OCCO5)CC3)cc21	10%	6%	2%	34%	2%	1%	x
CNC(=O)C1CCC(Cn2c(=O)c3sccc3n(CC(=O)N3CCC(C)CC3)c2=O)CC1 (stereo not given)	0%	-6%	-2%	-2%	10%	-1%	x	TbPGK inh=-17%
Nc1ccn(CC(=O)N[C@H](CO)Cc2c[nH]c3ccccc23)c(=O)n1	11%	3%	2%	-15%	8%	x	x
O=C(/C=C/c1ccco1)N(c1ccccn1)c1ccccn1	32µM*	u	x	8.9µM*	u	3.5µM*	24*	Pol iota confirm=17*
CC(C)N1CCc2c(sc(NC(=O)C3CC3)c2-c2nc3ccccc3s2)C1	x	x	x	x	x	x	x	Pol iota confirm=42*;FEN1 inh-2=15*
O=C(CN1C(=O)S/C(=C\c2ccccc2)C1=O)NC1CCS(=O)(=O)C1 (stereo not given)	10%	6%	2%	-2%	45%	42%	x
O=C1/C(=C\c2ccc(O)cc2)SC(=S)N1c1cccnc1	-60%	u	x	u	u	u	x	Pol iota confirm=u
Cc1cccc(N2C(=O)N(CC(=O)C(C)(C)C)c3ccccc3S2(=O)=O)c1C	-7%[60.1 µM]	-10%	5%	-21%	20%	4%	x
Cc1ccc(N(Cc2cccs2)C(=O)C(C)Oc2ccc(Cl)c(C)c2)cc1 (stereo not given)	u	-22%	u	-24%	u	4%	x
O=c1ccc2c(-c3ccccc3)c3ccc(O)cc3oc-2c1	u	45µM*	x	40µM*	32µM*	7.9µM*	11*	Pol iota confirm=34*;Pol kappa inh-2=3*;FEN1 inh-2=34*
O=C1COc2ccc(C(=O)COC(=O)/C=C/c3ccc(Br)o3)cc2N1	18µM*	u	x	1.6µM*	20µM*	x	67*	Pol iota confirm=21*;FEN1 inh-2=u
O=C(C[n+]1ccccc1Br)c1ccc(O)c(O)c1	1%	9%	x	x	-2%	x	x
NS(=O)(=O)c1cc(C(=O)NC2CCSc3ccccc32)ccc1Cl (stereo not given)	0.79µM*	2.8µM*	1.3µM*	-100%	1.3µM*	0.32µM*	0.6*	TbPGK inh=0.15µM*;Pol iota confirm=0.6*;Pol kappa inh-2=0.27*;FEN1 inh-2=3.8*
NC(=S)NN=Cc1ccc(-c2ccc(S(=O)(=O)Nc3ncccn3)cc2)o1	20µM*	79µM*	10µM*	3.2µM*	u	x	9.5*	Pol iota confirm=u;Pol kappa inh-2=u;FEN1 inh-2=24*
Cc1cc(C)n2nc(CNS(=O)(=O)c3cccc(Cl)c3)nc2n1	1%	-15%	5%	-4%	9%	42%	x
COc1cc(/C=C/C(=O)O)cc(S(=O)(=O)NCCCO)c1OC	-4%	0%	-1%	-7%	21%	26%	x
N#C/C(=C\c1ccc(OCc2ccc(F)cc2)cc1)C(=O)Nc1cccc(C(=O)O)c1	u	u	45µM*	40µM*	u	u	u	Pol iota confirm=u;Pol kappa inh-2=42*;FEN1 inh-2=u
COc1ccc(CSc2nncn2N)cc1Br	-6%	-5%	1%	-6%	9%	27%	x
O=C(O)CCCNc1cc(N2CCN(C(=O)c3ccco3)CC2)c2noc3c2c1C(=O)c1ccccc1-3	32µM*	u	5%	10µM*	32µM*	16µM*	9.5*	Pol iota confirm=27*;Pol kappa inh-2=u;FEN1 inh-2=27*
O=C1c2ccccc2-c2onc3ccc(N4CCCC4)c1c23	-21%	22µM*	9%	u	35µM*	79µM*	u	Pol iota confirm=60*;Pol kappa inh-2=u;FEN1 inh-2=38*
Cc1c(C(=O)O)c(O)cc2c1C(=O)c1c(O)c([C@@H]3O[C@H](CO)[C@@H](O)[C@H](O)[C@H]3O)c(O)c(O)c1C2=O	50µM*	u	3%	u	u	x	u	Pol kappa inh-2=42*;FEN1 inh-2=85*
CCc1ccc2nc3nc(C)cc(C)c3c(N)c2c1	-10%	u	-3%	2%	u	u	x	FEN1 inh-2=u
COc1cc2nc(N3CCCN(C)CC3)nc(NC3CCCCC3)c2cc1OC	-2%	u	x	x	14%	x	x
Cc1cc(C)c(S(=O)(=O)N2CCN(C(=O)CC(C)n3nc(C)nc3C)CC2)c(C)c1 (stereo not given)	x	x	x	-21%	x	x	x
N#C/C(=C\c1ccccc1OCc1ccc(C(=O)O)cc1)C(=O)Nc1ccc(O)cc1	-3%	-9%	2%	u	u	24%	x
SMILES	Pol kappa inh-1	FEN1 inh-1	TDP1 block	Pol eta inh-1	POLI inh	Pol beta inh	Pol eta inh-2	others
O=C(N/N=C/c1cccnc1)c1cc(O)c(O)c(O)c1	u	4µM*	x	-18%	u	u	x	Pol iota confirm=24*;FEN1 inh-2=6*
Cc1ccc(-n2c(SCC(=O)NCc3ccco3)nc3sc(C)c(C)c3c2=O)cc1	-21%	0%	0%[56.1 µM]	2%	-5%	1%	x
COC(=O)c1ccc(-c2ccc(C(c3c(C)[nH][nH]c3=O)c3c(C)[nH][nH]c3=O)o2)cc1	u	-12%	-11%	25µM*	3.5µM*	20µM*	76*	Pol iota confirm=u
COc1cccc(OC)c1OCCCc1c(C)n[nH]c1C	6%	1%	6%	-6%	u	21%	x
CCCc1cc(=O)[nH]c(SCC(=O)Nc2c(C)cccc2C)n1	-5%	7%	2%	-2%	u	1%	x
O=C(CN1C(=O)/C(=C/c2ccco2)SC1=S)Nc1ccc(C(=O)O)c(O)c1	-8%	3%	x	3.5µM*	-14%	11µM*	6.7*	TbPGK inh=33µM*;Pol iota confirm=15*;FEN1 inh-2=27*
CC1=C(C(=O)Nc2ccccc2)C(c2ccc[nH]2)n2ncnc2N1 (stereo not given)	u	u	x	x	u	8.9µM*	8.5*	Pol iota confirm=8.4*;Pol kappa inh-2=3.4*;FEN1 inh-2=76*
O=C(O)c1ccccc1NC(=O)c1cc(-c2ccccc2)nc2ccccc12	-17%	-5%	4%	6%	52%	0%	x
O=S(=O)(c1ccccc1)c1nnn2c1nc(NC1CCCCC1)c1sccc12	-3%	-8%	-3%	-2%	5%	12%	x
COc1ccccc1NS(=O)(=O)c1ccc(C(=O)NCc2ccco2)cc1	-6%	-4%	1%	-21%	-2%	x	x
